An excerpt weighted towards active compounds, which were near 5.1% of everything screened.
Tau ThT inhib: blocks human tau fibril formation measured by thioflavin T. P10636. recombinant tau K18 P301L, heparin-induced fibrillization, ThT fluorescence. Potency, µM (top dose mostly 57.4 µM), for inactives: at the top dose activity, negative = inhibition, hits mostly inhibitors. hit rate 2.1% among 270,000. AID 1460; further: potency means the concentration at half of the fitted maximal effect; nearly all actives have a fitted effect of over 55% in size
Target sequence (P10636 561-689 P618L limits assumed): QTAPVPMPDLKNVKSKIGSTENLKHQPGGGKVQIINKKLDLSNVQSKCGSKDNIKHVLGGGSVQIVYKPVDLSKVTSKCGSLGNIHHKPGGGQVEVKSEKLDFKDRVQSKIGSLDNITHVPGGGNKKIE
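Heparin-induced (20 uM) aggregation of recombinant human K18 P301L tau, 15 uM unlabeled with 0.24 uM labeled, pH 7 acetate buffer, 6 hr at 37 C with compound. Fibrils quantified by 30 uM ThT fluorescence after 1 hr ambient incubation.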
Tau fluor cs: counter-screen for tau fibril formation inhibitors | tau K18 P301L Alexa594 fluorescence, heparin fibrillization | Potency, µM (series often up to 57.7 µM), for the others: top-dose activity change, negative = decrease | hit rate 0.93% among 280,000 | AID 1463; further: potency means the concentration at half of the fitted maximal effect; nearly all actives have a fitted effect of over 55% in size
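Human K18 P301L tau (15 uM unlabeled plus 0.24 uM Alexa 594-labeled, final) in 100 mM sodium acetate pH 7 was mixed with compound and 20 uM heparin and incubated 6 hr at 37 C.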
Tau fibril FP: tau fibrillization inhibition (FP); AID 1468; P10636; Potency, µM (series often up to 57.7 µM), without a hit: top-dose activity, negative = inhibition, actives largely listed as inhibitors; K18 P301L tau heparin fibrillization, Alexa594 FP, 6 h; hit rate 0.39% among 280,000; further: potency means the concentration at half of the fitted maximal effect; nearly all actives have a fitted effect of over 55% in size
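Heparin (20 uM) drove fibril formation of recombinant tau K18 P301L, 15 uM unlabeled with 0.24 uM Alexa 594 label, for 6 hr at 37 C in 100 mM sodium acetate pH 7. Fluorescence polarization (555/632 nm) read 1 hr after 30 uM ThT.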
PNC assembly inh: perinucleolar compartment assembly inhibition; hit rate 3.1% among 140,000; activity change (PNC), negative = inhibition, % at 10 µM; PC3M PTB-GFP, PNC prevalence imaging, 16 h; hits give low values;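 active means readout at or below -70, meaning at least 70% loss of cells showing the perinucleolar compartment, a nuclear body marking cancer cells; inconclusive means readout between -30 and a set limit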;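 further: plate controls were DMSO wells for no effect and camptothecin positive control wells for full effect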
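Compounds are pinned in duplicate onto adhered PC3M cells stably expressing GFP-tagged PTB and incubated 16 h at 37 C. Cells are then fixed, nuclei stained with Hoechst, and PNC-positive cells counted.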
NPSR antagonist: blocks cAMP signaling of the human neuropeptide S receptor | Q6W5P4 | CHO-NPSR cells, cAMP TR-FRET, antagonist mode | Potency, µM (series often up to 38.3 µM), without a hit: at the top dose activity change, negative = inhibition, actives largely listed as inhibitors | hit rate 1% among 220,000; further: potency means the concentration at half of the fitted maximal effect; nearly all actives have a fitted effect of over 50% in size
Target sequence (Q6W5P4 whole entry, looked up): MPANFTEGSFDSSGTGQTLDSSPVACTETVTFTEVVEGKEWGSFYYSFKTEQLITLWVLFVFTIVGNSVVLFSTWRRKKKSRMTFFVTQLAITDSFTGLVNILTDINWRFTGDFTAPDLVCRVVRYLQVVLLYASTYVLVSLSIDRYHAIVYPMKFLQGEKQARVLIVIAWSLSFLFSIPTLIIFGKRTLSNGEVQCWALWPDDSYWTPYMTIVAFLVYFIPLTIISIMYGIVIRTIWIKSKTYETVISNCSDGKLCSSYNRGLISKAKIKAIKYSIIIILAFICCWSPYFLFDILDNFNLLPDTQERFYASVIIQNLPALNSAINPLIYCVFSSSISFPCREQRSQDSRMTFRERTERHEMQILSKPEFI
JMJD2E inh: JMJD2E (human) inhibition | hit rate 1.6% among 230,000 | Potency, µM (highest dose often 57.1 µM), without a hit: at the highest dose activity change, negative = inhibition, most hits filed as inhibitors | AID 2147 | JMJD2E catalytic domain, FDH-coupled NADH fluorescence (FDH is formaldehyde dehydrogenase);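 further: potency means the concentration at half of the fitted maximal effect; 0% = wells with enzyme and -100% = buffer wells without enzyme; nearly all actives have a fitted effect of over 50% in size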
The depositor's hits bear a star; ? = inconclusive; . = no result shown; [ ] = another dose, or the depositor's remark. Unless noted, the call rests on the fitted dose curve; in most records, active means well fitted curve in the direction sought with a large enough effect; inconclusive means small, poorly fitted or top-dose-only effect, or another doubt; inactive means no such curve, though single readings can be large; an effect the other way counts as inactive or inconclusive. Unless noted, on the % scale 0 is the no-effect control and ±100 the full control effect.

SMILES	Tau ThT inhib	Tau fluor cs	Tau fibril FP	PNC assembly inh	NPSR antagonist	JMJD2E inh
COC(=O)C1(O)CC(CC(C)C)=NN1C(=O)c1ccccc1 (stereo unspecified)	-19%	-9%	4%	-124*	-4%[46.1 µM]	-5%
O=C(CCNC(=O)c1ccccc1)N=Nc1c(O)[nH]c2ccccc12	-12%	2%	0%	.	-19%	0%
Cc1ccc(N(CC(O)COCc2ccco2)S(=O)(=O)c2ccc(C)cc2)cc1 (stereo unspecified)	32µM*	-23%	?	-20	?	-8%
Cc1ccc(C(=O)c2c[nH]cc2-c2ccccc2)cc1	3%	-8%	-10%	19	-2%[46.1 µM]	2%
COC(=O)/C=C/c1ccc(-n2cncn2)cc1	-14%	-1%	7%	.	17%	-12%
Cc1ccc2c(CC(=O)Nc3ccc(S(=O)(=O)N4CCCCC4C)cc3)coc2c1 (stereo unspecified)	8%	?	?	.	.	.
CCCOc1ccc(C(=O)Nc2cccc(-c3nc4ccccc4[nH]3)c2)cc1	?	10µM*[quencher]	25µM*	.	.	.
Cc1nc(NC(=O)CC(C)C)sc1-c1csc(Nc2ccc(Cl)cc2Cl)n1	?	22µM*[quencher]	9%	19	?	-26%
O=C1NCCCC1C(=O)N/N=C/c1cc([N+](=O)[O-])ccc1O (stereo unspecified)	-14%	-2%	4%	.	3%	10µM*
CCc1ccc(NC(=O)CCN2C(=O)c3cccnc3C2=O)cc1	-16%	-2%	4%	-15	3%[46.1 µM]	-1%
CCn1c(=O)n(CC)c2cc(N3CCCCC3)c(NC(=O)Nc3cc(C)cc(C)c3)cc21	-12%	-18%	11%	.	.	.
CCCCN(CC)C(=O)c1nn(C)c2c1CSc1ccccc1-2	-7%	14µM*[quencher]	?	.	.	.
O=C(O)c1ccc(-c2nc(-c3ccccc3)c(-c3cccs3)[nH]2)cc1	.	-30%	?	.	-37%	?
CC(=O)c1ccc(NC(=O)C2CCN(c3nnc(C)c4c(C)n(-c5ccccc5)nc34)CC2)cc1	-14%	-25%	?	.	.	.
CCOc1ccc(NC(=O)Cn2nc(-c3ccncc3)ccc2=O)cc1	-7%	-12%	6%	.	.	.
Cc1ccccc1N=Nc1ccc(O)c2ncccc12	?	-17%	8%	35	-6%	-25%
NC(Cc1ccc(O)c(O)c1)C(=O)O (stereo unspecified)	11µM*	18µM*[quencher]	25µM*	.	.	?
O=c1c(=O)n(-c2ccccc2)ccn1Cc1cccc(C(F)(F)F)c1	-2%	-11%	?	.	.	.
Cc1nc2ccccc2c(=O)n1NS(C)(=O)=O	6%	1%	1%	-112*	-12%[46.1 µM]	4%
O=C(N/N=C/c1cccc(OCc2ccccc2)c1)c1cccs1	?	25µM*[quencher]	?	0	?	-12%
COc1ccc(-c2cnnc(N/N=C/c3ccc(O)c(OC)c3)n2)cc1	1.8µM*	?	4%	51	4%	1%
CC(C)c1ccc(/C=C2\Oc3c(ccc(O)c3CN3CCN(C)CC3)C2=O)cc1	12%	-16%	8%	.	10µM*	?
O=C(Nc1ccc(N2CCOCC2)cc1)c1cc2ccccc2o1	5.6µM*	-27%	2%	-28	-8%[46.1 µM]	?
CCOc1ccc(C(=O)Nc2ccc(C(=O)OCc3cc(=O)n4nc(CC)sc4n3)cc2)cc1	2%	3%	3%	.	.	.
CCOc1cc(CNc2ccc(N3CCCC3)cc2)cc(Cl)c1OC	3.5µM*	?	7.1µM*	-113*	-15%	16µM*
SMILES	Tau ThT inhib	Tau fluor cs	Tau fibril FP	PNC assembly inh	NPSR antagonist	JMJD2E inh
CCC(C)NC(=O)CN(c1ccc(OC)cc1)S(=O)(=O)c1ccc(NC(C)=O)cc1 (stereo unspecified)	-9%	-9%	-11%	-127*	2%[46.1 µM]	7%
Cc1ccc(OCC(=O)N/N=C\c2ccc(C)o2)c(C)c1	-11%	-10%	8%	.	2%	2%
CCc1cccc(C)c1NC(=O)CCS(=O)(=O)c1ccc2c(c1)oc(=O)n2C	-14%	-12%	?	.	.	.
O=C(CCCCn1c(=O)c2ccccc2n(Cc2ccccc2Cl)c1=O)NCCc1ccccc1	-2%	-5%	-5%	.	.	.
CCOC(=O)c1ccccc1NC(=O)c1ccccc1SC	-9%	-16%	-2%	-80*	?	-1%
Cc1c(C(=O)O)c(O)cc2c1C(=O)c1c(O)c([C@H]3O[C@H](CO)[C@@H](O)[C@H](O)[C@H]3O)c(O)c(O)c1C2=O	?	?	-9%	.	.	7.9µM*
CCOc1cccc(CNc2ccc(O)cc2)c1OCc1ccc(Cl)cc1	8.9µM*	?	13µM*	6	?	-28%
Cc1nn(CCCC(=O)Nc2cccc(F)c2)c(=O)c2c1sc1ccccc12	?	?	5%	.	.	.
Cc1ccc(S(=O)(=O)CCC(=O)Nc2ccc(OC(F)(F)F)cc2)cc1	8%	-13%	-4%	.	.	.
Cc1[nH]c2ccccc2c1SCc1n[nH]c(=S)n1C	.	-19%	-5%	.	-5%	-2%
CCN(CC)c1ccc(/C=N/NC(=O)c2cnccn2)cc1	14µM*	-17%	-4%	.	3%	-7%
Cc1ccccc1NS(=O)(=O)c1ccc2[nH]cc(C(=O)NC3CCCCC3)c(=O)c2c1	8%	?	28µM*	.	.	.
Cc1cccc(N=Nc2c(C)[nH]n(C(N)=S)c2=O)c1C	7.9µM*	-9%	10%	.	-15%	2%
CSc1ccccc1OC1CCN(Cc2ccccc2)CC1	2%	2%	0%	-109*	-12%	-3%
COc1cccc(NC(=O)CC2Nc3cc(C)c(C)cc3NC2=O)c1 (stereo unspecified)	?	?	10%	.	.	.
O=[N+]([O-])c1cc([N+](=O)[O-])c2cccnc2c1Oc1ccccc1O	?	-13%	0%	28	?	22µM*
COc1cccc(OCCNc2cc(N3CCCCC3)ccc2[N+](=O)[O-])c1	?	?	-3%	34	-24%[46.1 µM]	4%
CN(c1ccc(O)cc1)c1nc(-c2ccccc2)cs1	?	16µM*[quencher]	?	?	-37%	-17%
CCOC(=O)c1[nH]c2ccccc2c1NC(C)=O	-6%	-3%	0%	.	15%	?
